High-throughput results: PubChem, ICCB-Longwood Screening Facility, Harvard Medical School
The full list was thinned out, with hits kept by preference.
Sa growth inh: inhibitors of Staphylococcus aureus growth at 42 °C | actives 0.53% (n = 170,000) | AID 720641 | S. aureus RN4220 growth, OD600, 20 h; active compounds read low | relative growth, % (test concentration not listed);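 active = relative growth at most 50% at the other temperature and 20+ points below 30 °C, or under 10% at both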
Sa helicase inh: blocks Staphylococcus aureus DNA helicase; purified S. aureus helicase, fluorescence unwinding assay; inhibition, % (concentration not given with the values); actives 0.05% (n = 120,000); AID 485395; in the data active = inhibition above about 25%, passing the limit was not always enough;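 also: 0% = mean of negative control wells and 100% = mean of positive control wells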
HCMV NEC inh: inhibitors of HCMV UL50-UL53 nuclear egress complex interaction; actives 0.15% (n = 190,000); HTRF UL50-UL53 interaction, normalized percent inhibition; inhibition, % (no concentration beside the values); in the data active = inhibition above about 27%, passing the limit was not always enough
* hit, by the source's call; x = no result given.

SMILES | Sa growth inh | Sa helicase inh | HCMV NEC inh
Fc1ccc(SCSc2ccccc2)cc1 | 70 | 9 | 19
O=C(Nc1nnnn1/N=C/c1ccccc1F)c1ccc(F)cc1 | 92 | 16 | -26
Cc1ccc(-c2nnc(-c3csc(C)n3)o2)cc1 | 84 | x | 3
O=C(NCc1ccccc1Cl)c1ccc(Cn2cc(Cl)cn2)cc1 | 2.9* | 5 | -10
CCOc1ccc(C(=O)c2[nH]c(=O)c3ccccc3c2O)cc1 | 72 | -2 | 61*
Cc1ccc(CSc2nc(C(=O)O)ccc2C#N)cc1 | 51 | 14 | 54*
CCCN1CCN(C(=O)CN2C(=O)CCc3cc(S(=O)(=O)N4CCC(C)CC4)ccc32)CC1 | x | x | -25
CCN(CC)c1ccc2c(C)c(CO)c(=O)oc2c1 | 102 | -44 | -40
N#Cc1ccccc1NC(=O)CSc1nc2c(cc1C#N)CCCC2 | x | x | -1
Cc1ccc2c(c1)c1c3n2CCN=C3CCC1 | 93 | 16 | -49
Cc1no[n+]([O-])c1COc1cccc(/C=C2\SC(=S)NC2=O)c1 | -0.8* | 14 | -53
C/C(=N\OC(=O)c1ccc(C(F)(F)F)cc1)c1ccc[nH]1 | -0.3* | 6 | -27
COc1ccc(-c2n[nH]c(=S)o2)cc1OC | 93 | -15 | x
N#Cc1c(N)nc(SCC(N)=O)c(C#N)c1-c1ccc(Br)cc1 | x | x | 66*
COCCCNC(=O)CSc1nc(-c2ccc(C(C)C)cc2)no1 | x | x | 2
Oc1ccccc1C1CC(c2cccc(Br)c2)=NC(c2ccc(Br)cc2)N1 (centres undefined) | 76 | 4 | x
O=C(/C=C/C=C/c1ccccc1)c1ccncc1 | 1.0* | 0 | -56
CN(C)C(=O)c1cc(-c2[nH]ncc2-c2ccccc2)c[nH]1 | x | x | -35
COc1cc(/C=C2/C(=O)N(c3ccccc3)N=C2C)ccc1OS(=O)(=O)c1ccccc1[N+](=O)[O-] | x | x | -34
Nc1cc(N)c2cc(-c3ccccc3)oc2c1 | 96 | -29 | 95*
CN1/C(=C\C(=O)CN2C(=O)NC3(CCc4ccccc43)C2=O)C(C)(C)c2ccccc21 (centres undefined) | -0.9* | -19 | -36
CCc1c(C)sc2c1CCN(Cc1ccccc1F)C2c1ccccc1 (centres undefined) | -1.3* | x | x
Cc1oc2ccccc2c1-c1csc(-c2ccccc2)n1 | 102 | 11 | x
Nc1nnc(-c2ccc3nsnc3c2)o1 | 95 | x | 2
CCOC(=O)CSc1nc2c(sc3ccccc32)c(=O)n1Cc1ccc(C)cc1 | 105 | x | x
SMILES | Sa growth inh | Sa helicase inh | HCMV NEC inh
CCN(CC)c1ccc2cc(-c3ncc(-c4ccc(F)cc4)o3)c(=O)oc2c1 | 96 | -126 | -24
Cc1ccc(-c2cc3c(SCC(=O)Nc4nccs4)nccn3n2)cc1 | x | x | -22
CCN(CC)c1ccc2c(c1)CCCN2 | 4.2* | 8 | -16
CCCCn1c(O)c(N=NC(=O)c2ccccc2)c2ccccc21 | 3.7* | 7 | -16
N#CC(C#N)=C(Nc1ccc(Br)cc1)SCc1ccc(F)cc1 | 31 | -13 | -3
CCC1OC(=O)[C@H](C)C(=O)[C@H](C)[C@@H](OC2O[C@H](C)C[C@H](N(C)C)[C@H]2O)[C@](C)(OC)C[C@@H](C)C(=O)[C@H](C)[C@H]2N(CCCCn3cnc(-c4cccnc4)c3)C(=O)OC12C (some centres undefined) | -1.0* | x | -46
CO[C@@]1(NC(=O)C2SC(=C(C(N)=O)C(=O)O)S2)C(=O)N2C(C(=O)O)=C(CSc3nnnn3C)CS[C@@H]21 (some centres undefined) | x | x | -7
CCOc1ccc2nc(SCC(=O)NC(=O)CN3CCCC3=O)sc2c1 | 94 | 13 | -21
Cc1ccccc1Nc1nn2c(=O)c3ccc(C(=O)N4CCc5ccccc5C4)cc3nc2s1 | 86 | -27 | -28
O=C(O)c1cc(-c2ccc(Cl)cc2)cc2ccccc12 | 93 | -3 | x
CC1CCN(S(=O)(=O)c2nnc(NC(=O)c3ccccc3)s2)CC1 | x | x | -14
CN(C)c1cccc(C(=O)OCC(=O)C23CC4CC(CC(C4)C2)C3)c1 | 83 | 3 | -21
CC1(C)C(=O)NC2=C1C(=O)C(=O)c1ccccc12 | x | x | 107*
CCOC(=O)C(C#N)c1c(F)c(F)c(Br)c(F)c1F (centres undefined) | -1.0* | -4 | -18
c1ccc(-c2ccc3ccccc3n2)nc1 | 63 | -5 | -40
O=C(/C=C/C=C/c1ccccc1)c1ccc(Cl)cc1 | 84 | 1 | x
O=c1[nH]cnc2c1CN=N2 | 85 | x | -24
COc1ccc(CNC(=O)c2ccc(NC(=O)CN3CC(=O)N4CCCCC4C3=O)cc2)cc1 (centres undefined) | x | x | -7
Cc1cc(Nc2nc(-c3ccccc3)nc3ccccc23)n[nH]1 | x | x | -24
O=C(NCCCN1CCN(c2ccccc2F)CC1)C1CCCN(c2nc3cccnc3s2)C1 (centres undefined) | x | x | -9
O=C(NC1CC1)/C(=C/c1ccc[nH]1)NC(=O)c1ccccc1 | 69 | -11 | 0
CN(Cc1ccccc1)C(=O)Cn1ncn2nc(-c3cccs3)cc2c1=O | 72 | 12 | -23
CN(C)c1cc(NC(=O)Nc2ccccc2)c2ccccc2n1 | 0.0* | 31 | -30
COc1cc(OC)cc(-c2nnc(NC(=O)c3ccc(S(=O)(=O)N(C)c4ccccc4)cc3)o2)c1 | -0.1* | 4 | 6
CCc1ccc2[nH]c(C(=O)NCCc3ccccc3)cc2c1 | 103 | x | -22
